Entries with a potency or affinity are not part of this list. Activity calls are given as the source filed them.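 How the source made its calls: active means compounds lowering cell ATP signal whose fitted half-effect dose is at most a set limit; inconclusive means flat fit showing moderate signal loss, or unreliable curve fit; inactive means the rest, including signal increases.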

A short description of the experiment: A375 melanoma cell viability loss, dose response, counter-screen for MITF modulator project, CellTiter-Glo luminescence, dry powder, set 9 (AID 651591). Conditions: CellTiter-Glo ATP luminescence, 24 h; series mostly up to 35 µM.
With `NC1=C(NS(=O)(=O)c2ccc(Br)cc2)C(=O)c2ccccc2C1=O`, the call was inactive.

`O=C1C=C(NS(=O)(=O)c2ccc(Br)cc2)C(=O)c2ccccc21`: the call was inactive.

For `NC1=C(NS(=O)(=O)c2ccccc2)C(=O)c2ccccc2C1=O`, the molecule was called inactive.

With `CC(C)N1CCN(C2=C(Nc3ccc(F)cc3F)C(=O)c3ccccc3C2=O)CC1`, the molecule was classed as inactive.

For the molecule `O=C1C(Nc2ccccc2)=C(c2ccccc2)C(=O)c2ccccc21`, the outcome was inactive.

In the case of `O=C1C=C(NS(=O)(=O)c2cccs2)C(=O)c2ccccc21`, the molecule was called inactive.

On to `O=C1C=C(NS(=O)(=O)c2ccccc2)C(=O)c2ccccc21`, for which the result was inactive.

For the molecule `NC1=C(NS(=O)(=O)c2ccc(Br)s2)C(=O)c2ccccc2C1=O`, the molecule was classed as inactive.

The values are drawn from PubChem BioAssay AID651591 (Broad Institute, 2012).
